# FMDV antiviral: blocks foot and mouth disease virus; FMDV antiviral cell-based qHTS; Potency, µM (doses to about 57.9 µM), without a hit: at the top dose activity change, negative = inhibition, usual class: inhibitors; actives 1.2% (n = 410,000); calls by dose curve; tested in HEK293T cells; further: read-out not given here; potency means the concentration at half of the fitted maximal effect; on the % scale 0 is the no-effect control and ±100 the full control effect; nearly all actives have a fitted effect of over 45% in size
# Lassa entry inh: blocks Lassa virus binding to or entry into cells; AID 540256; Lassa virus pseudotype entry inhibition, cell reporter; Potency, µM (highest dose often 37.9 µM), without a hit: at the highest dose activity change, negative = inhibition, usual class: inhibitors; actives 1.2% (n = 300,000); calls by dose curve; tested in HEK293 cells; further: potency means the concentration at half of the fitted maximal effect; on the % scale 0 is the no-effect control and ±100 the full control effect; nearly all actives have a fitted effect of over 50% in size
# Marburg entry inh: blocks Marburg virus binding to or entry into cells; Marburg virus pseudotyped entry inhibition, cell reporter; Potency, µM (series often up to 37.8 µM), for the others: at the highest dose activity change, negative = inhibition, most hits filed as inhibitors; actives 1.8% (n = 300,000); calls by dose curve; tested in HEK293 cells; further: potency means the concentration at half of the fitted maximal effect; on the % scale 0 is the no-effect control and ±100 the full control effect
# SARS PLpro yeast: SARS-CoV PLP inhibition in yeast. AID 485353. actives 0.19% (n = 330,000). S. cerevisiae expressing SARS-CoV PLpro, growth rescue. Potency, µM (titrated, usually from 32.9 µM), for inactives: at the top dose activity, positive = growth rescue, actives largely listed as activators; calls by dose curve; further: potency means the concentration at half of the fitted maximal effect; 0% is about no effect; nearly all actives have a fitted effect of over 55% in size
# HCMV antiviral: inhibitors of human cytomegalovirus; HFF cells, HCMV-luciferase reporter, 72 h; active compounds read low; activity change, negative = inhibition, % at 57.5 µM; actives 4.5% (n = 410,000); in the data active means activity change below about -60%; inconclusive means no clear call, values can overlap the other calls; inactive means above about -39%; further: on the % scale 0 is the no-effect control and ±100 the full control effect
#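 HFF cells seeded 16 h at 37C, treated with compounds, infected with luciferase-reporter HCMV at MOI 1 PFU/cell; luciferase read at 72 h post infection, normalized to buffer-only and Salinomycin controls.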
# HCV inhibitor: blocks hepatitis C virus; Potency, µM (series often up to 41.8 µM), for inactives: at the highest dose activity change, negative = inhibition, hits mostly inhibitors; Huh7.5.1 HCVcc-Cre infection, luciferase reporter, 44 h; actives 3.4% (n = 340,000); AID 651820; active means well fitted inhibition curve with a large enough effect; inconclusive means small, poorly fitted or top-dose-only effect, or another doubt; inactive means no such curve, though single readings can be large or run the other way; further: potency means the concentration at half of the fitted maximal effect; on the % scale 0 is the no-effect control and ±100 the full control effect
#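 After 44 h co-culture of compound, cells and HCVcc-Cre (~0.5 moi), substrate is added for 15 min at room temperature and luciferase measured over 15 sec. Cells were seeded at 1,000/well and pre-cultured 4 h.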
# Numbers without * were called inactive; ? = inconclusive; nt = no result shown; ! = not active in a repeat; [ ] = dose if it differs, or a comment. The list is not random: actives were taken first. Their share in the collection is about 8%.
SMILES,FMDV antiviral,Lassa entry inh,Marburg entry inh,SARS PLpro yeast,HCMV antiviral,HCV inhibitor
COc1ccc(-c2csc3ncnc(N4CCN(S(=O)(=O)c5ccc(C)c(C)c5)CC4)c23)cc1,-26%,?,?,-7%,-1,11µM*
COc1ccccc1CCn1cnc(Cc2cccc(F)c2)c1C(C)C,22µM*,nt,nt,nt,?,nt
CCC(CO)Oc1cc(NC(=O)c2cccc([N+](=O)[O-])c2)c2ncn(C(C)C)c2c1 (stereo unspecified),-22%,nt,nt,-4%,-13,2.8µM*
COc1cccc(Cc2nc3ccccc3nc2SCC(=O)N2CCCCC2C)c1 (stereo unspecified),-4%,11µM*,nt,nt,-38,nt
CN(CCCN1c2ccccc2CCc2ccccc21)CC(=O)c1ccc(Cl)cc1,4%,nt,nt,nt,nt,nt
O=[N+]([O-])c1cc(C(F)(F)F)cc([N+](=O)[O-])c1Sc1n[nH]c(C(F)(F)F)n1,6.3µM*,27%[46.1 µM],1%[46.1 µM],-1%,12,15%
N#Cc1ccccc1OCC(=O)NC1CCCCCC1,0%,nt,nt,nt,?,nt
O=C(Cc1cccs1)N/N=C/C=C/c1ccccc1[N+](=O)[O-],60%,?,-25%[14.2 µM],0%,23,-22%
O=C(O)CN1C(=O)/C(=C\c2ccccc2OCc2ccc(Cl)cc2Cl)SC1=S,25µM*,9%[46.1 µM],-15%[46.1 µM],0%,-32,30%
O=C(C1=NNCC1c1ccccc1)C1CO1 (stereo unspecified),-25%,-16%,-32%,-4%,-69*,11%
CCOC(=O)c1ccc(NC(=S)N2CCC(O)CC2)cc1,52%,6%,?,2%,-3,8%
Cc1ccc(Cc2nc3ccccc3nc2SCC(=O)N2CCCCC2C)cc1 (stereo unspecified),?,?,nt,nt,-21,nt
C=CC(=O)N1C/C(=C/c2ccc(F)cc2)C(=O)/C(=C\c2ccc(F)cc2)C1,8.9µM*,2.5µM*,?,nt,-100*,?
CCc1nn(CC(=O)NCCc2ccc(OC)cc2OC)c(=O)c2cc3occc3n12,2%,-13%[46.1 µM],-21%[46.1 µM],?,-62*!,?
OC(CNc1nc(C(F)(F)F)nc2ccccc12)c1ccccc1 (stereo unspecified),-22%,?,?,-9%,-66*,?
Cc1ccc(CN2CCc3nnc(C(NC(=O)c4ccoc4)C(C)C)n3CC2)cc1C (stereo unspecified),6%,nt,nt,nt,nt,nt
CCc1cc(=O)[nH]c(-n2[nH]c(-c3ccccc3)cc2=O)n1,9%,8%,1%[46.1 µM],2%,-29,-1%
O=C(Nc1cccc(C(F)(F)F)c1)c1cnn(-c2cccc(F)c2)c1C1CCNCC1,-18%,38%[46.1 µM],nt,nt,-77*,nt
Clc1ccc(N2CCN(c3ncnc4c3nc3n4CCCC3)CC2)cc1,?,-18%[46.1 µM],nt,nt,-69*,nt
CC(C)(C)OC(=O)N(CCc1ccccc1)Cc1ccccc1OCc1cccc(NC(=O)C2CCCC2)c1,4%,nt,nt,nt,-10,-29%
Cc1nn(-c2ccccc2)c(Cl)c1C(=O)NNC(=O)c1ccncc1,-2%,nt,nt,4%,-35,1%
Cc1ccc(C(=O)Nc2nnc(-c3ccco3)o2)cc1,-22%,?,?,-24%,-12,-4%
COc1ccccc1N1CCN(CCCNC(=O)Nc2ccccc2C)CC1,-14%,5%,-5%,-6%,-27,18%
COC(=O)C(c1ccccc1)(c1cn(C)c2ccccc12)C(Nc1ccccc1)c1ccc(C)cc1 (stereo unspecified),nt,nt,nt,nt,-11,nt
COCCNc1nc(-c2ccccc2CN(C)C)nc2ccccc12,-6%,nt,nt,nt,nt,nt
SMILES,FMDV antiviral,Lassa entry inh,Marburg entry inh,SARS PLpro yeast,HCMV antiviral,HCV inhibitor
CCCNC(=S)N1CCN(c2nc(C)nc3sc4c(c23)CCCC4)CC1,-28%,?,?,-5%,?,?
O=C(c1ccc(Cl)cc1)C1CCCN(Cc2cccc3ncccc23)C1 (stereo unspecified),?,nt,nt,-1%,0,7.9µM*
CCOC(=O)Cc1csc(NC(=O)c2ccc3c(c2)OCO3)n1,-9%,-12%,-4%,-3%,48,-31%
Cc1c(C(=O)N(C)C)sc2nc(-c3ccccn3)[nH]c(=O)c12,23%,19%,12%,1%,47,-12%
CN(C)C(=O)c1cnc(-c2ccccc2)nc1-c1ccccc1,-13%,-2%,?,1%,-62*,-9%
Cc1ccc(S(=O)(=O)Nc2cncnc2NS(=O)(=O)c2ccc(C)cc2)cc1,-8%,?,5%[46.1 µM],nt,-13,5%
COc1cc(NC(=O)c2c(-c3ccccc3Cl)noc2C)c2ncccc2c1,-30%,?,20%[46.1 µM],nt,-23,?
O=C(NCc1ccc(F)cc1)c1cc2cccc3c2n1CCS3,-17%,?,nt,nt,-70*,nt
CCc1ccc(NC(=O)C2CCN(S(=O)(=O)c3ccc4c(c3)NC(=O)C(C)S4)CC2)cc1 (stereo unspecified),-9%,?,?,-4%,-97*,8.9µM*
CC[C@]12c3[nH]c4ccccc4c3CCN1C(=O)C(CC(=O)NCC13CC4CC(CC(C4)C1)C3)C[C@@H]2C(=O)N1CCN(C(=O)C2CC2)CC1 (stereo partly specified),?,nt,nt,5%,-16,22µM*
CCCCOC(OCCCC)C(O)CSc1ccc2ccccc2c1 (stereo unspecified),nt,nt,-28%[14.2 µM],nt,nt,nt
CN1/C(=C\C=C(C#N)C#N)C(C)(C)c2ccccc21,-20%,nt,nt,1%,-3,5%
O=C1c2cc([N+](=O)[O-])cc3cc([N+](=O)[O-])cc(c23)C(=O)N1c1ccccn1,13µM*,?,?,24%,-14,?
COc1ccc(OC)c(CNC(=O)CSc2c3c(nc4cc(Cl)ccc24)CCCC3)c1,?,-5%[46.1 µM],?,nt,-60*,nt
COc1cccc(Nc2sc(C(=O)c3ccc(Cl)cc3)c(N)c2C(=O)NCc2ccc(C)cc2)c1,?,?,nt,nt,-80*,nt
CCn1cc(CN2CCCC(C(=O)c3ccc(-c4ccccc4)cc3)C2)cn1 (stereo unspecified),-9%,?,?,-1%,-61*,?
O=C(CCC1CCCC1)NNC(=O)c1cccc(Cl)c1,19%,nt,nt,7%,-6,20%
CC1(C)Cc2c(cnn2-c2ccc(F)cc2)C(NC(=O)c2ccco2)C1 (stereo unspecified),15%,-1%,0%,-6%,-22,2%
COc1ccc2c(c1)OC[C@H]1[C@H]2N2C(=O)CN(Cc3ccc(F)cc3)C(=O)[C@@]2(C)[C@H]1c1ccccc1,?,nt,nt,0%,-5,?
NC(=S)N/N=C1\CC(c2ccc3c(c2)OCCCO3)Oc2ccc(F)cc21 (stereo unspecified),?,?,?,1%,-14,8.9µM*
Cc1ccc(-c2nc(C3CCN(S(=O)(=O)c4ccc(C(C)(C)C)cc4)CC3)no2)cc1,-24%,nt,0%,-6%,-98*,18%
COc1cccc(NC(=O)CSc2c(C)cnc3c2c(=O)n(C)c(=O)n3C)c1,-12%,10%[46.1 µM],nt,nt,-14,nt
CCc1ccc(CNC(=O)c2ccc(NC(=O)N3CC(C)Sc4ccccc43)cc2)cc1 (stereo unspecified),-10%,-9%[46.1 µM],?,nt,27,nt
Cc1cccc(-c2cc3nc(C)cc(C)n3n2)c1,50%,?,?,-2%,172,10µM*

# Compound activity (PubChem)
